Screening results deposited in PubChem BioAssay by National Center for Advancing Translational Sciences (NCATS).
KB-V1 MDR tox – kills drug-selected multidrug resistant KB-V1 cells | KB-V1 MDR cells viability, CellTiter-Glo, 72 h | Potency, µM (series often up to 46.1 µM), hits mostly cytotoxic | AID 1347076 | actives 3.4% (n = 400,000); note: nearly all actives have a fitted effect of over 60% in size
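qHTS viability screen in drug-selected KB-V1 MDR cells: 72 h compound treatment at 37 degrees C, ATP luminescence end point.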
HT1080-NT tox – kills 2HG-producing HT-1080-NT fibrosarcoma cells; Potency, µM (top dose mostly 46.1 µM), actives largely listed as cytotoxic; actives 1.6% (n = 360,000); HT-1080-NT fibrosarcoma viability, CellTiter-Glo ATP luminescence, 48 h;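 note: NT is the 2HG producing partner of a matched IDH1 knockdown line; nearly all actives have a fitted effect of over 55% in size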
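Read-out is CellTiter-Glo luminescence after 10 minutes at room temperature, following 48 hours' compound treatment of HT-1080-NT cells (750 cells/well, RPMI, 5% FBS, 37 degrees C).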
S2 tox – cell viability loss in ATXN counter-screen; Potency, µM (series often up to 56.7 µM), actives largely listed as cytotoxic; AID 651635; actives 0.49% (n = 400,000); S2 cells (HEK-293 line with an ATXN2-luciferase reporter) viability, CellTiter-Fluor protease fluorescence, 24 h; note: nearly all actives have a fitted effect of over 40% in size
ATXN2 expr inh – reduces ATXN2 reporter expression in HEK-293 cells; HEK-293 ATXN2-luciferase reporter, luminescence, 24 h; Potency, µM (top dose mostly 57 µM), hits mostly inhibitors; actives 0.72% (n = 360,000); AID 1745845; note: nearly all actives have a fitted effect of over 55% in size
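ATXN2-luciferase reporter cells (luciferase flanked by upstream and downstream ATXN2 gene portions) were treated 24 h at 37 °C with compounds at up to 57 uM. SteadyGlo luminescence gave expression; GF-AFC fluorescence gave viability.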
KB-3-1 tox – kills parental KB-3-1 adenocarcinoma cells; KB-3-1 viability, CellTiter-Glo ATP luminescence, 72 h; actives 1.4% (n = 400,000); AID 1347075; Potency, µM (highest dose often 46.1 µM), actives largely listed as cytotoxic; note: nearly all actives have a fitted effect of over 60% in size
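KB-3-1 parental drug-naive adenocarcinoma cells in DMEM/10% FBS, incubated 72 h at 37 C with pin-transferred compounds across a concentration series. Viability by CellTiter-Glo luminescence; concentration-response curves fitted after normalization.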
HT1080 IDH1KD tx – kills HT-1080 cells with IDH1 knockdown. Potency, µM (titrated, usually from 46.1 µM), hits mostly cytotoxic. actives 2% (n = 360,000). HT-1080 IDH1 knockdown viability, ATP luminescence, 48 h. AID 686971
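In this qHTS, HT-1080 cells depleted of IDH1 are exposed for 48 h at 37 °C to compound titrations. Toxicity is scored from CellTiter-Glo luminescence, with DMSO as full viability and medium alone as none.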
Hits are given with their value; i = inactive; ? = inconclusive; nt = no result given; [ ] = remark or other dose. This is a sample that favours compounds with a hit; in the whole collection about 6.2% have one here. Calls come from the whole dose curve; as a rule, active = well fitted curve in the direction sought with a large enough effect; inconclusive = small, poorly fitted or top-dose-only effect, or another doubt; inactive = no such curve, though single readings can be large; an effect the other way counts as inactive or inconclusive.

SMILES	KB-V1 MDR tox	HT1080-NT tox	S2 tox	ATXN2 expr inh	KB-3-1 tox	HT1080 IDH1KD tx
Cc1ccc(C(=O)Nc2nc3ccccc3c(=O)s2)cc1	i	?	i	i	i	7.9µM
CCc1ncn(CCc2ccccc2OC)c1C(C)C	?	?	i	i	?	?
Clc1cccc(N/N=C(\Cc2nc3ccccc3[nH]2)c2ccccc2)c1	20.6µM	i	?	i	?	i
O=c1cc(N2CCN(c3ccccc3)CC2)[nH]c(=O)n1C1CCCCC1	i	i	i	5µM	i	i
O=P(O)(O)C(Sc1ccc(Cl)cc1)P(=O)(O)O	nt	nt	i	nt	nt	nt
COc1ccccc1N(C)S(=O)(=O)c1ccc(C(=O)OCC(=O)N2CCC2)cc1	?	?	i	i	?	16µM
COc1ccc(N2CCN(C(=O)c3ccc(CS(=O)c4cccc(C)c4)o3)CC2)cc1 (stereo not drawn)	i	?	i	i	?	?
CC(C)Cn1c2c(c(O)c(C(=O)Nn3c(Cc4ccccc4)nc4ccccc4c3=O)c1=O)CCCC2	?	i	i	i	?	i
COc1ccc(C2CC(c3cccs3)=NN2C(=O)CCl)cc1OC (stereo not drawn)	?	4.6µM	11µM	13µM	?	7.3µM
Cc1ccc(-c2[nH]c3ccccc3c2C(C[N+](=O)[O-])c2ccco2)cc1 (stereo not drawn)	21µM	16µM	i	i	i	?
COc1ccc(-c2nn(-c3ccccc3)cc2CNC[C@H]2O[C@@H](n3cnc4c(=O)[nH]c(N)nc43)[C@H](O)[C@@H]2O)cc1	i	i	i	i	i	i
COc1cc2c(cc1OC)CN(C(=O)c1ccc([N+](=O)[O-])o1)CC2	?	13µM	i	i	i	?
CC(C)Cn1c2c(c(O)c(C(=O)Nc3ccc(F)cc3)c1=O)CCCC2	?	i	i	i	i	i
CCn1c(CNC(=O)c2ccc(OC)cc2)nnc1SCC(=O)Nc1ccc(OC)cc1	i	nt	i	i	i	nt
S=c1[nH]nc(-c2ccc3ccccc3n2)n1-c1ccccc1	23µM	i	i	i	i	i
CC(=O)Nc1ccc(SC[C@H](C)CN2CC[C@H](C(C)(C)C)CCC2=O)cc1	?	i	28.2µM	?	i	i
CC1CCCCN1C(=O)COC(=O)c1cc([N+](=O)[O-])ccc1N (stereo not drawn)	16µM	i	i	i	i	i
O=C(C[n+]1ccnc2ccccc21)c1ccc(Cl)cc1	i	nt	nt	nt	i	nt
Brc1cccc(-c2nnc3sc(CN4CCCCC4)cn23)c1	?	i	i	i	i	i
O=C(Nc1nc2c(s1)CN(Cc1ccccc1)CC2)c1cccc(S(=O)(=O)N2CCc3ccccc32)c1	6.5µM	i	i	i	?	i
O=C(NCc1cccc(C(F)(F)F)c1)C1CC(c2ccccc2F)=NO1 (stereo not drawn)	i	?	i	i	i	?
CCc1ccc(NC(=O)c2ccccc2NC(=O)C2CCCO2)cc1 (stereo not drawn)	6.5µM	i	i	i	i	i
CC(C)(C)CC(=O)NCC(c1ccc2c(c1)OCO2)N1CCN(c2ccccc2)CC1 (stereo not drawn)	i	nt	i	i	i	nt
Cc1nc(NC(=O)c2cccc(-c3cc4ccccc4oc3=O)c2)ccc1Br	?	i	?	i	?	i
Cc1ccc(-n2cc(CNCCn3nc(C)cc3C)c(-c3ccc(F)cc3)n2)cc1	i	20.6µM	?	?	i	?
SMILES	KB-V1 MDR tox	HT1080-NT tox	S2 tox	ATXN2 expr inh	KB-3-1 tox	HT1080 IDH1KD tx
CCc1ccc2[nH]c(=O)c(CN(CCN(CC)CC)C(=O)Nc3ccccc3OC)cc2c1	i	16.4µM	?	i	?	?
COc1cc(CNCc2cccc3ccccc23)cc(OC)c1	i	i	i	nt	i	i
Cc1c(Cl)ccc2sc(N3CCN(C(=O)c4ccco4)CC3)nc12	?	nt	?	?	i	nt
COC(=O)Cn1c(=O)c(C(=O)CCl)c(N)n(Cc2ccccc2)c1=O	?	i	i	nt	13µM	i
COC(=O)Nc1nc2ccc(SC(C)C)cc2[nH]1	1µM	?	?	i	1.5µM	1.3µM
CCOc1ccc2[nH]c(=O)c(CN(Cc3cccs3)Cc3nnnn3C(C)(C)C)cc2c1	20.6µM	?	?	?	i	?
COc1ccc(NS(=O)(=O)c2cc(NC(=O)c3cnc(C)cn3)ccc2N2CCCC2)cc1	4.6µM	i	?	i	i	i
CC(CS(=O)(=O)c1ccc2c(c1)NC(=O)CS2)C(=O)NCc1ccccc1Cl (stereo not drawn)	i	i	i	i	i	i
CCCC(c1nnnn1CS(=O)(=O)c1ccc(C)cc1)N1CCN(c2ccccc2)CC1 (stereo not drawn)	?	i	i	i	i	i
CCN1CCCC1CN(Cc1cc2ccc(C)cc2[nH]c1=O)C(=S)Nc1ccc(OC)cc1 (stereo not drawn)	?	?	?	i	?	?
CCCc1ccc2oc(C(=O)NCCN3CCCC(O)C3)c(C)c2c1 (stereo not drawn)	i	?	i	i	i	23µM
Cc1cccc(NC(=O)COc2cccc3c(=O)n(C)ccc23)c1C	i	nt	i	i	i	nt
COc1ccc(CCC(=O)NCc2ccc3c(c2)CCN3C(=O)c2cccc(C)c2)cc1	i	nt	nt	nt	?	nt
Cc1ccc(OCC(=O)Nc2sc3c(c2C#N)CC(C)(C)NC3(C)C)cc1	i	20.6µM	i	i	i	?
Cc1ccc(C(=O)c2cc([N+](=O)[O-])ccc2N2CCN(C)CC2)cc1	3.7µM	10µM	i	?	5.2µM	7.3µM
Cc1cc(C)c(NC(=O)C2CCN(C(=O)N3CC(C)Oc4ccc(Cl)cc43)CC2)c(C)c1 (stereo not drawn)	i	nt	?	?	i	nt
Cc1cc(=O)n2[nH]c(C)c(-c3ccccc3)c2n1	?	i	i	i	i	i
O=c1[nH]c(=O)n(Cc2ccccc2)c2nc(-c3ccc(Oc4ccc(F)cc4)c([N+](=O)[O-])c3)n(CCO)c12	?	21µM	?	?	?	?
Clc1ccc(-c2csc(=Nc3cccnc3)n2CCCn2ccnc2)cc1Cl	10.3µM	i	i	i	14.6µM	i
Cc1oc(-c2ccccc2)nc1Cn1cccc1C1=NC(c2ccccc2)CO1 (stereo not drawn)	12µM	i	i	i	16µM	?
CCc1ccc(C(=O)c2cn(Cc3ccc(F)cc3)c3cc(OC)c(OC)cc3c2=O)cc1	?	nt	14µM	?	?	nt
NC(=O)c1cccc(Nc2nc(C(N)Cc3ccc(C(F)(F)F)cc3)cs2)n1 (stereo not drawn)	i	7.3µM	?	28µM	?	?
Cc1cc(C=Nc2ccc(/C=C/c3ccnc4ccccc34)cc2)ccc1N(C)C	i	nt	nt	nt	i	nt
CN1C(=O)/C(=C/c2cc(N=Nc3ccccc3)ccc2O)SC1=S	i	i	28µM	?	i	i
COc1cccc(Nc2nc(C(N)CC(C)C)cs2)n1 (stereo not drawn)	i	?	?	i	i	16µM
